These results are taken from PubChem BioAssay AID493036 (Sanford-Burnham Center for Chemical Genomics, 2011).

Hit rate of the full screen: of about 330,000 compounds, about 560 (0.17%) were called active.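 The calls were made as follows: active = activation at or above 40% of the spot to cytoplasm intensity ratio, with at least 20 cells analyzed; inconclusive = wells under 20 cells, flagged as cytotoxic or low count; inactive = the rest.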 What follows is part of a selection rich in actives, with near analogues and random picks from the rest.

The nature of experiment [1]: NTR1-driven beta-arrestin-GFP spot formation – imaging, U2OS cells, high content, primary screen (AID 493036).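 As to activation: 0% = DMSO without peptide and 100% = 100 nM NTR1 peptide.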 The following applies: agonist mode, measured here: cell count, cytotoxicity flag, at 20 µM.
Experiment [2] concerns the target Neurotensin receptor type 1 (Homo sapiens) (UniProt P30989). The description is as above. The following applies: agonist mode, at 20 µM, stronger effect = higher value.

Sequence of Neurotensin receptor type 1 (Homo sapiens) (P30989 whole entry, looked up): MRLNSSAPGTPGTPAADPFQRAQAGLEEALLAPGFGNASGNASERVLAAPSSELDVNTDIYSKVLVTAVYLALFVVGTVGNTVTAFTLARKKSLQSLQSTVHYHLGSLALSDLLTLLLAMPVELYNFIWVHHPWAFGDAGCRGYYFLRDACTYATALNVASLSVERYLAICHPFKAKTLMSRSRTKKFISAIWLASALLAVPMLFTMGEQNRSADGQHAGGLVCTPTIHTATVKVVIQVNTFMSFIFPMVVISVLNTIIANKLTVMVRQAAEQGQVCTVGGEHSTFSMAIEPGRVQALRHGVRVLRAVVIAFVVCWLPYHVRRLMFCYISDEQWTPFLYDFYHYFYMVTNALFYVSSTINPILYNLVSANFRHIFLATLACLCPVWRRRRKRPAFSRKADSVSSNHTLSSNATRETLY

Turning to `CN1/C(=C\C(=O)c2oc3ccccc3c2N)C(C)(C)c2ccccc21`, the cell count in experiment [1] was 52 cells. For the same molecule, in experiment [2], the activation is 45.5% (active).
Taken in the same sequence, the figures for `CC(C)(C)OC(=O)CNC(=O)c1[nH]cnc1C(=O)N[C@@H](Cc1ccccc1)C(=O)OCc1ccccc1` were 87 cells and 15.2% (inactive).
Taken in the same sequence, the figures for `Clc1cccc(Cl)c1Cn1nnc(-c2cccs2)n1` were 79 cells and 4.8% (inactive).
Molecule `Cc1ccc(C(=O)N/C(=C\c2cn(S(=O)(=O)N(C)C)c3ccccc23)C(=O)N2CCCC2)cc1` displayed a cell count in experiment [1] of 61 cells. In experiment [2], the activation is 1.6% (inactive).
Taken in the same sequence, the figures for `CC(C)(C)Nc1c(-c2cccs2)nc2ccccn12` were 43 cells and 1.2% (inactive).
Taken in the same sequence, the figures for `CCCCN1C(=O)c2ccc(C(=O)Nc3ccc(S(=O)(=O)N(C)C)cc3)cc2C1=O` were 77 cells and 3.1% (inactive).
The corresponding values for `Cc1cccc(-n2c(=O)c3c(C)c(C)sc3n(CC(N)=O)c2=O)c1` are 70 cells and 0.5% (inactive).
`CCO[C@H]1OC(C(=O)NCc2ccccc2)=C[C@@H](c2coc3ccccc3c2=O)[C@@H]1CCCO` returned a cell count in experiment [1] of 79 cells. Moreover, the activation in experiment [2] was 0.3% (inactive).
Taken in the same sequence, the figures for `Nc1c(-c2ccc(F)cc2)cnc2ncnn12` were 91 cells and -0.2% (inactive).
Taken in the same sequence, the figures for `CCS(=O)(=O)n1nc(-c2ccccc2)nc1SCc1ccccc1` were 92 cells and 6.4% (inactive).
The corresponding values for `COc1ccc(Cc2nnc(N/N=C/c3ccccc3O)[nH]c2=O)cc1OC` are 65 cells and 0% (inactive).
For `COc1ccc(CNC(=O)CNC(=O)c2sc3ccccc3c2Cl)cc1OC`, the cell count in experiment [1] was 47 cells. Further, in experiment [2], the activation is 1.7% (inactive).
The corresponding values for `Cc1ccc(Nc2nc(-c3ccc(O)cc3O)cs2)nc1` are 37 cells and 18.9% (inactive).
Taken in the same sequence, the figures for `COc1ccc(OC)c(S(=O)(=O)NCCC(C)C)c1` were 90 cells and -0.7% (inactive).
Taken in the same sequence, the figures for `O=C(N/N=C/c1ccc(OC(=O)c2ccccc2Cl)cc1)c1ccc(O)cc1` were 65 cells and 40.7% (active).
The molecule `CC(=O)N1C(C)c2ccccc2C(C)(C)CC12CCCCC2` (configuration not stated) gave a cell count in experiment [1] of 51 cells. The activation in experiment [2] was 0.8% (inactive).
`CC1=CCC2C(=O)N(c3cccc(C(=O)NC(C)c4ccccc4)c3)C(=O)C2C1` (configuration not stated) had a cell count in experiment [1] of 86 cells. For the same molecule, the activation in experiment [2] is -1.2% (inactive).
The corresponding values for `Cc1nn(C)c(Oc2ccccc2)c1CCNS(=O)(=O)c1ccc(F)cc1` are 76 cells and -0.4% (inactive).
The corresponding values for `COc1ccc(C)cc1S(=O)(=O)Nc1cc2c3c(c1)CCC(=O)N3CCC2` are 52 cells and -1.6% (inactive).
The corresponding values for `CN(C)/C=C(/C(=O)c1ccc(F)cc1)S(=O)(=O)c1ccc(F)cc1` are 51 cells and -0.1% (inactive).
For the molecule `O=C(CCc1ccc(S(=O)(=O)N2CCOCC2)cc1)Nc1ccc2ccccc2c1`, in experiment [1], the cell count came out at 90 cells. Moreover, the activation in experiment [2] was 1.8% (inactive).
The corresponding values for `CCc1ccccc1NC(=O)/C(=C/c1ccccc1)c1ccccc1` are 63 cells and 6.1% (inactive).
As to `C=CCNc1nc(N)c([N+](=O)[O-])c(NC2CCCCC2)n1`, in experiment [1], the cell count is 87 cells. Besides, the activation in experiment [2] is 5.1% (inactive).
The corresponding values for `Cc1cc2c(cc1C)N(C(=O)CN1C(=O)c3ccccc3C1=O)C(C)(C)c1ssc(=S)c1-2` are 52 cells and 23.8% (inactive).
Taken in the same sequence, the figures for `CC(=O)N[C@H]1[C@H]([C@H](O)[C@H](O)CO)OC(C(=O)O)=C[C@@H]1O` were 69 cells and 1.8% (inactive).
The corresponding values for `CN(C(=O)c1cccc(NC(=O)C2CCN(C(=O)OC(C)(C)C)CC2)c1)C1CCC1` are 52 cells and -0.7% (inactive).
In experiment [1], `Cc1ccccc1OCc1nnc(SCC(=O)N2c3ccccc3Sc3ccc(Cl)cc32)o1` came in with a cell count of 65 cells. In experiment [2], the activation was 4.7% (inactive).
As for `CCOC(=O)Cn1c(=O)n(Cc2ccc(OC)cc2)c(=O)c2cccnc21`, in experiment [1], the cell count turned out to be 62 cells. Moreover, the activation in experiment [2] is -0.6% (inactive).
The corresponding values for `CCOc1ccccc1NC(=O)Cn1nnc(C(=O)NCc2cccs2)c1N` are 61 cells and 1.8% (inactive).
Taken in the same sequence, the figures for `Oc1ccc(-c2nnc(Nc3ccccc3)c3ccccc23)cc1` were 62 cells and -0.2% (inactive).
Taken in the same sequence, the figures for `COc1cc(/C=C2/C(=O)ON=C2C)ccc1OCc1ccccc1F` were 36 cells and 73.4% (active).
On to `CCOc1ccccc1NC(=O)NC1CCCCCCC1`, for which, in experiment [1], the cell count stood at 52 cells. Besides, in experiment [2], the activation is -0.7% (inactive).
Molecule `COc1cc(OC)cc(C(=O)NNC(=O)CCOc2ccccc2OC)c1` registered a cell count in experiment [1] of 73 cells. Besides, the activation in experiment [2] was -0.7% (inactive).
The corresponding values for `Cc1ccccc1C(=O)N1CCC(C(=O)Oc2ccc(C#N)cc2)CC1` are 77 cells and 0.9% (inactive).
Taken in the same sequence, the figures for `COc1ccc(C)cc1NC(=O)C(Sc1ccccc1)c1ccccc1` (configuration not stated) were 44 cells and 1.2% (inactive).
The corresponding values for `CSc1ccc(CNCCN2CCOCC2)cc1` are 55 cells and -2.1% (inactive).
Molecule `CC1(C)Cc2ccccc2-c2[nH]c(=S)[nH]c(=O)c21` yielded a cell count in experiment [1] of 53 cells. Further, the activation in experiment [2] was 0.3% (inactive).
The corresponding values for `CC1(C)Cc2ccccc2-c2nc(CN3CCOCC3)[nH]c(=O)c21` are 89 cells and -0.1% (inactive).
In the case of `CC(=O)c1ccc(N2Cc3ccccc3C2)cc1`, the cell count in experiment [1] was 66 cells. In experiment [2], the activation was 0.5% (inactive).
The corresponding values for `CC1=NNC(=O)C1CCC(=O)N/N=C\c1cccc(Cl)c1` (configuration not stated) are 94 cells and -1% (inactive).
On to `O=C(Nc1ccc2c(c1)CCC2)c1ccc(Br)s1`, for which the cell count in experiment [1] is 65 cells. Besides, in experiment [2], the activation was 4.4% (inactive).
